Experimental findings from PubChem BioAssay (NCI) are described below.

About 83,000 compounds went through this panel and 20% of them were active in at least one assay; those are over-represented in the sample as a whole.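 Values shown are percent growth following 48 h exposure of cells in 96-well plates to a single concentration of compound; below 10 was considered active.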 Unmarked numbers belong to inactive results. Active and inactive are the calls of the source.

What all share (assay): NCI-60 one-dose screen, 48 h (100 = growth as untreated, 0 = no growth, -100 = all killed)
Experiment [1] has as its system SK-MEL-2 melanoma. The following applies: 10 µM unless noted.
The subject of experiment [2] is SN12C renal. The settings on record: 10 µM unless noted.
Experiment [3] relates to UO-31 renal. The following applies: 10 µM unless noted.
Experiment [4] has as its system TK-10 renal. The following applies: 10 µM unless noted.
The test system of experiment [5] is ACHN renal. The following applies: 10 µM unless noted.
For experiment [6], the system named is CAKI-1 renal. The following applies: 10 µM unless noted.
Experiment [7] has as its system A498 renal. The following applies: 10 µM unless noted.
Experiment [8] relates to CCRF-CEM leukemia. The settings on record: 10 µM unless noted.
In experiment [9] the test system is MOLT-4 leukemia. The settings on record: 10 µM unless noted.
In experiment [10] the test system is SR leukemia. The settings on record: 10 µM unless noted.
For experiment [11], the system named is RPMI-8226 leukemia. The settings on record: 10 µM unless noted.
Experiment [12] relates to OVCAR-8 ovarian. The following applies: 10 µM unless noted.
Experiment [13] deals with OVCAR-5 ovarian. The settings on record: 10 µM unless noted.
In experiment [14] the test system is OVCAR-4 ovarian. The settings on record: 10 µM unless noted.
Experiment [15] concerns SK-OV-3 ovarian. The following applies: 10 µM unless noted.
The subject of experiment [16] is IGROV1 ovarian. The following applies: 10 µM unless noted.
Experiment [17] has as its system OVCAR-3 ovarian. The settings on record: 10 µM unless noted.
The subject of experiment [18] is HS 578T breast. The settings on record: 10 µM.
In experiment [19] the test system is NCI/ADR-RES ovarian. The following applies: 10 µM unless noted.

In the case of `Clc1cc(Br)ccc1-c1ccc(CNCC2CCNCC2)o1`, the growth in [1] is 76.8%; in experiment [2] it was 86.3%; in experiment [3], -58.5% (active); in [4], 32.2%; in experiment [5], 3.97% (active); in [6], 68.6%. For the same compound, the growth is 81.8% in experiment [7]; 24% in experiment [8]; 55.6% in [9]; 17.2% in experiment [10]; 43.8% in [11]; 33.6% in experiment [12]. For the same compound, the growth is 84.8% in [13]; -40.7% (active) in experiment [14]; 67.2% in experiment [15]; 53.8% in experiment [16]; 14% in experiment [17]; 62.4% in [18]. For the same compound, in experiment [19], the growth is 54.7%.

Consider `O=C(C=P(c1ccccc1)(c1ccccc1)c1ccccc1)CCl`, for which the growth in experiment [1] is -47.4% (active); in experiment [2], -19.3% (active); in [3], -95.4% (active); in experiment [4] it was -46.2% (active); in experiment [5], -85.7% (active); in [6], -74.9% (active). Further, the growth in experiment [7] was -35.8% (active); in [8], -3.6% (active); in experiment [9], -35.8% (active); in experiment [10], 3.51% (active); in experiment [11], -19.2% (active); in [12] it was -37.1% (active). Also, the growth in experiment [13] was 1.7% (active); in experiment [14], -37.3% (active); in experiment [15] it was 24.6%; in experiment [16] it was -69.5% (active); in experiment [17], -85.1% (active); in experiment [18], 18.6%. Also, the growth in experiment [19] is -27% (active).

With `CNCCCNc1ccnc2cc(Cl)ccc12`, the growth in experiment [1] was -64.5% (active); in [2] it was 2.75% (active); in experiment [3], -34.4% (active); in experiment [4], -11.4% (active); in experiment [5], -31.6% (active); in [6] it was -29.7% (active). Besides, the growth in [7] is -78.2% (active); in [8], -17.1% (active); in experiment [9], 2.58% (active); in [10], 3.67% (active); in experiment [11] it was -12.3% (active); in experiment [12], 1.62% (active). For the same compound, the growth in experiment [13] was 13.1%; in experiment [14], -21.3% (active); in experiment [15], 5.19% (active); in [16] it was -21.7% (active); in [17], -31.2% (active); in experiment [18], -3.8% (active).

Regarding `COc1cc(-c2nc(-c3nc4cc(C(=O)c5ccccc5)ccc4[nH]3)cc3c2[nH]c2ccccc23)cc(OC)c1OC`, the growth in experiment [1] is 87.3%; in experiment [2], 89.5%; in experiment [3], 73.2%; in [4], 106%; in experiment [5] it was 87.2%; in experiment [6], 84%. In addition, the growth in experiment [7] was 105%; in [8], 57.2%; in [9] it was 63%; in experiment [10] it was 81.6%; in experiment [11] it was 42%; in experiment [12], 67.4%. The growth in experiment [13] is 103%; in [14], 96.8%; in [15], 146%; in [16] it was 107%; in experiment [17] it was 101%; in experiment [18] it was 95.7%. Further, the growth in experiment [19] was 88.7%.

`COc1ccc(-c2nc3ccc(Cc4ccc5nc(-c6ccc(OC)cc6)[nH]c5c4)cc3[nH]2)cc1`: the growth in experiment [1] was 41.2%; in experiment [2] it was 42.4%; in experiment [3], 89.3%; in experiment [4], 75.1%; in [5], 85.4%; in [6] it was 56.3%. The growth in experiment [7] is 102%; in experiment [8], 13.4%; in experiment [9] it was 43.7%; in experiment [10], 38.8%; in experiment [11], 18.5%; in experiment [12], 15.1%. The growth was 91.2% in experiment [13]; 11.4% in experiment [14]; 97.3% in experiment [15]; -16.9% (active) in [16]; -21.9% (active) in [17]; 73.1% in experiment [18].

On to `O=c1c2sc3ccccc3c2nnn1-c1ccc(F)c(Cl)c1`, for which the growth in [1] was 75.4%; in experiment [2], 70.2%; in experiment [3] it was 18.1%; in experiment [4], 29%; in [5], 4.64% (active); in experiment [6] it was 35.6%. The growth in experiment [7] is 56.6%; in [8], 48.6%; in [9], 34.3%; in experiment [10], -42% (active); in experiment [11] it was 57.3%; in experiment [12], 37.7%. Besides, the growth is 51% in [13]; -5.65% (active) in [14]; -8.62% (active) in experiment [15]; 21.2% in [16]; 33% in experiment [18]; 64.5% in experiment [19].

Consider `COc1ccc(NC(=O)C2c3ccccc3C(=O)N(CC(C)C)C2c2cccs2)cc1` (stereo not given), for which the growth was 102% in experiment [1]; 92.1% in experiment [2]; 108% in experiment [3]; 97.8% in experiment [4]; 97.3% in experiment [5]; 92.2% in [6]. The growth in [7] was 86.7%; in experiment [8], 92.7%; in experiment [9], 98.6%; in experiment [10], 96.5%; in experiment [11] it was 86.3%; in experiment [12], 89.1%. Besides, the growth in experiment [13] is 97%; in experiment [14] it was 93.6%; in experiment [15], 96.5%; in experiment [16] it was 117%; in experiment [17], 102%; in experiment [18] it was 92.2%.

As for `CC(C)N1CCN(c2ccncc2S(=O)(=O)N2CCN(C)CC2)CC1`, the growth in experiment [1] was 107%; in experiment [2], 98.4%; in [3], 87.3%; in experiment [4] it was 101%; in experiment [5], 101%; in experiment [6], 98.5%. Moreover, the growth in experiment [7] is 107%; in experiment [8] it was 98.4%; in [10], 93.5%; in experiment [11], 102%; in experiment [12], 103%; in experiment [13], 96.9%. Also, the growth in experiment [14] is 96.1%; in experiment [15] it was 103%; in [17], 110%; in [18] it was 105%.
